Assay [1] is described as follows: qHTS assay to identify small molecule antagonists of the vitamin D receptor (VDR) signaling pathway - cell viability counter screen (AID 743225). Note: nearly all actives have a fitted effect of over 50% in size. An outline of the steps:
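In this counter screen, VDR-bla HEK 293T cells receive test compound plus 3 nM final calcitriol for 16 h at 37C. Room-temperature steps of 2 h with the beta-lactamase substrate, then 30 min with CellTiter-Glo, precede the luminescence read.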
A general note: Quantitative high-throughput screening tests each substance at several concentrations.

The nature of assay [2]: qHTS assay to identify small molecule agonists of the NFkB signaling pathway (AID 1159509; active = well fitted curve in the direction sought with a large enough effect in the signal ratio in the repeat runs, not every such curve was filed as active; the % refers to the signal ratio; note: series mostly up to about 61 µM). The method, boiled down: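 NFkB-bla ME-180 cells with a beta-lactamase reporter under an NF-kB response element were plated overnight, treated with compounds in DMSO for 5 hr at 37 C, then loaded with FRET substrate for 1.5 hr at room temperature.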
The nature of assay [3]: qHTS assay to identify small molecule agonists of the NFkB signaling pathway - cell viability counter screen (AID 1159515; calls by dose curve; note: series mostly up to about 61 µM; nearly all actives have a fitted effect of over 55% in size). An outline of the steps:
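Using the same wells as the NFkB reporter read, ME-180 NFkB-bla cells given compounds for 5 hr were assessed for viability via CellTiter-Glo, with luminescence taken after a 30 min room-temperature incubation.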

Assay [4] is described as follows: qHTS assay to identify small molecule agonists of the endoplasmic reticulum stress response signaling pathway (AID 1159516; active = well fitted activation curve with a large enough effect in the signal ratio in the repeat runs, not every such curve was filed as active; the % refers to the signal ratio). The method, boiled down:
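An ESRE-bla HeLa cell assay: compounds were pin-transferred from DMSO onto overnight-plated cells and left 5 hr at 37 C. Substrate was then loaded for 2 hr at room temperature before reading fluorescence at 460 nm and 530 nm.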

Assay [5] in a line: qHTS assay to identify small molecule agonists of the endoplasmic reticulum stress response signaling pathway - cell viability counter screen (AID 1159517; calls by dose curve;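 note: HeLa cells carrying an ER stress response element beta-lactamase reporter; series mostly up to about 61 µM; nearly all actives have a fitted effect of over 50% in size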). An outline of the steps: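 Luminescence readout: CellTiter-Glo, 30 min RT, same wells as the ESRE-bla reporter read. HeLa ESRE-bla, 1,500 cells/well, o/n 37 C; cpd 5 hr 37 C/5% CO2.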
The nature of assay [6]: qHTS assay to identify small molecule antagonists of the retinoid-related orphan receptor gamma (ROR-gamma) signaling pathway - cell viability counter screen (AID 1159520). Note: nearly all actives have a fitted effect of over 50% in size. Note: potency is the fitted concentration of half-maximal effect. The method, boiled down:
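Tet-on ROR gamma CHO cells (1,000/well) were plated 4 hr, given compounds in DMSO for 2 hr at 37 C, then induced with 1 uM final doxycycline for 16 hr. Viability was read as ATP by CellTiter-Glo luminescence after 30 min.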

In assay [7] the target is Nuclear receptor ROR-gamma (Homo sapiens) (UniProt P51449). Kind of assay: qHTS assay to identify small molecule antagonists of the retinoid-related orphan receptor gamma (ROR-gamma) signaling pathway (AID 1159521; note: nearly all actives have a fitted effect of over 50% in size; note: potency is the fitted concentration of half-maximal effect). The method, boiled down: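 Screening format: cell-based luciferase reporter in CHO cells with doxycycline-inducible RORγ. Compound pre-exposure lasts 2 h, doxycycline is 1 uM final, induction runs 16 h at 37 C, and ONE-Glo luminescence is read.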

Assay [8] can be described thus: qHTS assay to identify small molecule agonists of the AP-1 signaling pathway - cell viability counter screen (AID 1159525; calls by dose curve; note: nearly all actives have a fitted effect of over 55% in size). An outline of the steps:
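ME-180 AP-1-bla, 2500 cells/well, Opti-MEM + 0.5% dialyzed FBS; overnight 37 °C; cpd 15-pt titration, 5 h 37 °C; CellTiter-Glo 30 min RT; luminescence read; normalised to TOAB and DMSO controls.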

Assay [9] is described as follows: qHTS assay to identify small molecule agonists of the AP-1 signaling pathway (AID 1159526; calls by dose curve).
Assay [10] in a line: qHTS assay to identify small molecule agonists of the RXR signaling pathway - cell viability counter screen (AID 1159529). Note: nearly all actives have a fitted effect of over 50% in size. Note: potency is the fitted concentration of half-maximal effect. The method, boiled down: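 Viability read-out for the RXR-alpha agonist qHTS: luminescent CellTiter-Glo signal after 30 min at RT. HEK 293T bla reporter cells, 2% charcoal-stripped FBS, 16 hr compound incubation; tetraoctyl ammonium bromide as cytotoxic control.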

The nature of assay [11]: qHTS assay to identify small molecule antagonists of the retinoid acid receptor (RAR) signaling pathway - cell viability counter screen (AID 1159551). Note: nearly all actives have a fitted effect of over 35% in size. An outline of the steps:
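Retinol-stimulated (1 uM final) C3RL4 cells, compound 6 h, 37 C; readout CellTiter-Glo luminescence (ATP) after 30 min RT incubation.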

A short description of assay [12]: qHTS assay to identify small molecule antagonists of the estrogen related receptor (ERR) signaling pathway from Tox21 library - cell viability counter screen (AID 1224834). Note: nearly all actives have a fitted effect of over 30% in size. Note: potency is the fitted concentration of half-maximal effect. An outline of the steps: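 After 17.5 h of compound exposure at 37 C, ERR cells are incubated with CellTiter-Fluor for 30 min and fluorescence intensity serves as the viability measure.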
A short description of assay [13]: qHTS assay to identify small molecule antagonists of the retinoic acid receptor (RAR) signaling pathway (AID 1159552; note: nearly all actives have a fitted effect of over 50% in size). The method, boiled down: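 Using a RARE-driven luciferase construct in C3RL4 cells, retinol at 1 uM final provided the agonist stimulus while compounds were co-applied. After 6 hours at 37 C, luminescence was recorded to flag inhibitors of retinol signaling.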

A short description of assay [14]: qHTS assay to identify small molecule agonists of the retinoic acid receptor (RAR) signaling pathway (AID 1159553). An outline of the steps:
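Reporter readout comes from luciferase under RARE control in C3RL4 cells; compound exposure lasts 6 hr at 37 C in 5% CO2, and luminescence is recorded following a 30 min room-temperature incubation with reagent.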

Assay [15] has as its target Retinoic acid receptor RXR-alpha (Homo sapiens) (UniProt P19793). Kind of assay: qHTS assay to identify small molecule agonists of the RXR signaling pathway (AID 1159527; calls by dose curve; note: nearly all actives have a fitted effect of over 35% in size). The method, boiled down:
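Fluorescence ratio readout (460 vs 530 nm) from GeneBLAzer RXR-alpha HEK 293T cells after 16 hr compound treatment; cells seeded 5 hr beforehand in low-serum, charcoal-stripped medium.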

Inconclusive results are not listed. Unmarked numbers belong to inactive results. Calls of active or inactive are those of the source. Unless noted, calls come from the whole dose curve; as a rule, active = well fitted curve in the direction sought with a large enough effect in the repeat runs; inconclusive = weak or mixed curves; inactive = no such curve, though single readings can be large; an effect the other way counts as inactive or inconclusive.

Sequence of Retinoic acid receptor RXR-alpha (Homo sapiens) (P19793 whole entry, looked up): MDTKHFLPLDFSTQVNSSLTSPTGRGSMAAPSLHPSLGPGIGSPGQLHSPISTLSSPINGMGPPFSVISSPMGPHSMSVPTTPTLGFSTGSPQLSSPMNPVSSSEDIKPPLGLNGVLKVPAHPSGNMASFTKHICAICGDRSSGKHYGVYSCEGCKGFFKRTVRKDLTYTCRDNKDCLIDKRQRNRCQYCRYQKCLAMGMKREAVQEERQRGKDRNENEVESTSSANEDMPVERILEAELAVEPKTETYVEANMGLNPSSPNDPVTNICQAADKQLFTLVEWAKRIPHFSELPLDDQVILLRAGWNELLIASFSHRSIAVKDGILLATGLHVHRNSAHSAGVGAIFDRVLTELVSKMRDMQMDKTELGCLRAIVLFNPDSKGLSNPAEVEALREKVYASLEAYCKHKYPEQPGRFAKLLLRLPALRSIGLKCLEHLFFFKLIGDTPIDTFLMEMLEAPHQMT

`C[C@]1(O)CC[C@H]2[C@@H]3CCC4=CC(=O)CC[C@]4(C)[C@@]3(F)[C@@H](O)C[C@@]21C`: the result in assay [1], in assay [2], in assay [3], in assay [4] and in assay [9] was inactive. The Potency result in assay [5], in assay [6], in assay [7], in [8], in assay [10] and in [11] was “inactive” each time. In addition, the Potency result in assay [12] is “inactive”.

As for `CC(C1CC1)C(O)(Cn1cncn1)c1ccc(Cl)cc1` (stereo not given), the compound was classed as inactive in [1], in assay [2], in [3], in [4] and in [9]. Moreover, the Potency entry in [5], in assay [6], in assay [7], in assay [8], in assay [10] and in assay [11] was “inactive” in each case. The Potency result in [13], in assay [14] and in assay [12] was “inactive” each time.

Consider `CCOP(=S)(OCC)Oc1ncn(-c2ccccc2)n1`, for which the compound was classed as inactive in [2], in assay [3], in assay [4] and in [9]. For the same compound, the Potency result in assay [5], in [6], in [7], in [8], in [10] and in assay [11] was “inactive” in each case. The Potency entry in assay [13] and in assay [12] was “inactive” throughout.

On to `Nc1n[nH]c(N)n1`, for which the call in assay [1], in assay [2], in assay [3] and in assay [4] was inactive. The Potency entry in [5], in assay [6], in [8], in assay [11], in assay [14] and in [12] was “inactive” each time. Moreover, in [7], the Potency is 15.6 µM (active).

`ClCCCN1CCN(c2cccc(Cl)c2)CC1`: the call in assay [2], in [3] and in assay [4] was inactive. Also, the Potency entry in assay [5], in assay [6], in [7], in assay [8], in [15] and in assay [10] was “inactive” throughout. The Potency result in [11], in assay [13], in assay [14] and in [12] was “inactive” throughout.

For the compound `CCC(=O)C(CCN(C)C)(c1ccccc1)c1ccccc1`, the outcome in assay [1], in assay [2], in assay [3] and in assay [4] was inactive. In addition, the Potency result in assay [5], in assay [6], in [7], in [8], in assay [10] and in assay [11] was “inactive” in each case. Besides, the Potency result in assay [14] and in [12] was “inactive” throughout.

As to `CCCCc1ccc(O)cc1`, the outcome in assay [1], in assay [2], in assay [3] and in assay [4] was inactive. Further, the Potency result in assay [5], in [6], in assay [7], in assay [8], in assay [10] and in assay [11] was “inactive” throughout. The Potency entry in [13], in assay [14] and in assay [12] was “inactive” in each case.

On to `COc1cccc2c1cc([N+](=O)[O-])c1c(C(=O)O)cc3c(c12)OCO3`, for which the compound was classed as inactive in [2], in assay [3] and in assay [4]. The Potency entry in assay [5] and in assay [8] was “inactive” in each case. The Potency in [6] is 43.3 µM (active); in assay [7], 15.4 µM (active); in assay [10] it was 17.4 µM (active); in assay [12], 30.6 µM (active).

For the compound `CN1CCC(N(Cc2ccccc2)c2ccccc2)CC1`, the compound was classed as inactive in assay [1], in assay [2], in assay [3] and in [4]. In addition, the Potency result in assay [5], in [6], in [7], in [8], in [15] and in assay [11] was “inactive” each time. The Potency result in assay [12] is “inactive”.

In the case of `CC(=O)Nc1cc([As](=O)(O)O)ccc1O`, the call in assay [1], in [2], in assay [3], in assay [4] and in [9] was inactive. In addition, the Potency entry in [5], in [6], in [7], in [8], in assay [10] and in assay [13] was “inactive” in each case. Besides, the Potency entry in [14] and in assay [12] was “inactive” in each case.

For `O=NN1CCN(N=O)CC1`, the compound was called inactive in [2], in [3], in [4] and in assay [9]. Further, the Potency entry in assay [5], in [6], in [7], in [8], in assay [11] and in assay [12] was “inactive” throughout.

On to `CCOC(=O)N(C)C(=O)CSP(=S)(OCC)OCC`, for which the outcome in [2], in assay [3], in assay [4] and in assay [9] was inactive. Further, the Potency entry in [5], in [6], in [7], in assay [8], in [11] and in assay [12] was “inactive” throughout.

The values above are taken from PubChem BioAssay (Tox21).
